# Reference: PubChem BioAssay AID504452 (The Scripps Research Institute Molecular Screening Center, 2011)
# Activity calls are given as the source filed them. Cut-off read from the data, not from the text of the source: active = activation above about 85%; inactive = the rest.
# Biological target: Peroxisome proliferator-activated receptor gamma (Homo sapiens) (UniProt P37231)
# Assay: partial agonism at human PPARgamma receptor – cell-based, luciferase reporter, luminescence, primary screen (AID 504452);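 note: Cos-1 cells carrying PPARgamma and a response element luciferase reporter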
# Conditions: cell-based PPARg luciferase reporter, at 5 µM, stronger effect = higher value; activation (% of full agonist control): measured here: relative to full agonist control
# Peroxisome proliferator-activated receptor gamma (Homo sapiens), sequence (P37231 whole entry, looked up): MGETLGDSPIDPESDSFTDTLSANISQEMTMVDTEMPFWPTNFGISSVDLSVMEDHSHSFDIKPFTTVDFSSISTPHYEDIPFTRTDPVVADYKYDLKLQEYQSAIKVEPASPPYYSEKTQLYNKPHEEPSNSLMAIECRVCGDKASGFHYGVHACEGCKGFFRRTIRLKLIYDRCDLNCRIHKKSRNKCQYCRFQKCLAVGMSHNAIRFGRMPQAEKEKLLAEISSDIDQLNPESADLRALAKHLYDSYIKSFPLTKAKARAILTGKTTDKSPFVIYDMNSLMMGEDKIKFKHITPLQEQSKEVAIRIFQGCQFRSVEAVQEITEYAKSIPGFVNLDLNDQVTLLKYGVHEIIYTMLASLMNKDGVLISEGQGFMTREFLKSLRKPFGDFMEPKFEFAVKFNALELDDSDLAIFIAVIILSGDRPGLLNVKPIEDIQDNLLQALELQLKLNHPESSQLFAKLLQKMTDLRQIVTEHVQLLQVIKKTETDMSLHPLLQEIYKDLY
SMILES,activation (% of full agonist control) [%],activation (% of partial agonist control)
O=C(Nc1cc(Cl)ccc1O)c1cc2n(n1)C(C(F)(F)F)CC(c1ccc3c(c1)OCO3)N2 (centres undefined),35,77.5% (inactive)
Nc1ccc(-n2c(N)c(C(=O)NCc3ccc4c(c3)OCO4)c3nc4ccccc4nc32)cc1,26.3,58.3% (inactive)
COc1ccc(/C(O)=C2/C(=O)C(=O)N(Cc3ccco3)C2c2cccs2)cc1 (centres undefined),32.1,71.1% (inactive)
O=C(C1=C(O)C(=O)N(CCN2CCOCC2)C1c1ccc(Cl)cc1)c1cc2ccccc2o1 (centres undefined),37.3,82.6% (inactive)
O=C(c1cc(-c2ccco2)nc2ccccc12)N1CCCC(C(F)(F)F)C1 (centres undefined),27.6,61% (inactive)
c1ccc(CCN2CN(CCCN3CCOCC3)c3nc4ccccc4n3C2)cc1,24.6,54.4% (inactive)
O=C(Nc1ccccc1F)C(=O)c1cn(CC(=O)N2CCCCC2)c2ccccc12,34.4,76.1% (inactive)
O=C(CCCCCNC(=O)N1CCn2c1nc1ccccc12)N[C@H](Cc1ccccc1)C(=O)O,27.3,60.5% (inactive)
O=C(C1=C(O)C(=O)N(c2nc3ccc(Cl)cc3s2)C1c1ccco1)c1ccco1 (centres undefined),42.1,93.2% (active)
COc1ccc(-c2cc(C(=O)NC(C)c3ccccn3)c3ccccc3n2)cc1OC (centres undefined),40.7,90.2% (active)
O=C(Cn1c(=O)c(=O)n(Cc2ccccc2)c2ccc(Cl)cc21)Nc1cc(F)ccc1F,28.4,62.9% (inactive)
CC(=O)Nc1cccc(-n2c(=O)n(Cc3ccccc3)c(=O)c3[nH]cnc32)c1,36.6,81.1% (inactive)
